According to PMC7862700, “An all-to-all approach to the identification of sequence-specific readers for epigenetic DNA modifications on cytosine”:

Tests used:
Assay in all cases: DAPPL (digital affinity profiling via proximity ligation, sequencing); 10 mM Tris-HCl pH 7.5, 50 mM NaCl, 1 mM DTT, 4% glycerol, room temperature, 30 min; GST-TFs on glutathione beads, 16-mer random dsDNA library, 0.1% formaldehyde crosslink after washing; high values mean tight binding
Conditions in all cases: protein: recombinant; tags: N-terminal GST; dsDNA, one strand shown
ETV1 = ETV1 (Homo sapiens, UniProt P50549 1-477)
Sequence of ETV1 (P50549 whole entry, the tested form may be a part): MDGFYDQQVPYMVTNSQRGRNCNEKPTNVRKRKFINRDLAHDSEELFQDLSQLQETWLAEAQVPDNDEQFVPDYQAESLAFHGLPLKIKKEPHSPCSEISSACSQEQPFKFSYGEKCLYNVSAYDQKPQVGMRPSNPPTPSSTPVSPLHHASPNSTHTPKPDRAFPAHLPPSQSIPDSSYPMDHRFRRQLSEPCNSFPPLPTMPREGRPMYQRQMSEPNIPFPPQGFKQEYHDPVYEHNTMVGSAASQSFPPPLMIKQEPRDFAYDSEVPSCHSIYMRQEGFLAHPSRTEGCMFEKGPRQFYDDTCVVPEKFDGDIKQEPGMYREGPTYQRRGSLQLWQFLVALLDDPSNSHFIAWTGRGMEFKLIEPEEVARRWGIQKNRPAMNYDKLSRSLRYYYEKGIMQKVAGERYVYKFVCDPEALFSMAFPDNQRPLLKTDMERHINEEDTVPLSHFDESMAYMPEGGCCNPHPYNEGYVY
Outline: (§1)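 GST fusions of human transcription factors were expressed in yeast and captured with glutathione beads. Once given DNA barcodes and pooled alongside a tag-only sample, they were incubated for 30 min at room temperature with 200 nmole of a random double-stranded 16-mer DNA library in Tris/NaCl/DTT/glycerol buffer, then washed, crosslinked (0.1% formaldehyde), proximity-ligated, PCR-amplified and sequenced on an Illumina NextSeq500. The binding signal of each hexamer is its read frequency for a factor divided by its frequency for the tag-only sample.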

ERF = target: T1, ERF (Homo sapiens, UniProt P50548 1-548)
T1 sequence: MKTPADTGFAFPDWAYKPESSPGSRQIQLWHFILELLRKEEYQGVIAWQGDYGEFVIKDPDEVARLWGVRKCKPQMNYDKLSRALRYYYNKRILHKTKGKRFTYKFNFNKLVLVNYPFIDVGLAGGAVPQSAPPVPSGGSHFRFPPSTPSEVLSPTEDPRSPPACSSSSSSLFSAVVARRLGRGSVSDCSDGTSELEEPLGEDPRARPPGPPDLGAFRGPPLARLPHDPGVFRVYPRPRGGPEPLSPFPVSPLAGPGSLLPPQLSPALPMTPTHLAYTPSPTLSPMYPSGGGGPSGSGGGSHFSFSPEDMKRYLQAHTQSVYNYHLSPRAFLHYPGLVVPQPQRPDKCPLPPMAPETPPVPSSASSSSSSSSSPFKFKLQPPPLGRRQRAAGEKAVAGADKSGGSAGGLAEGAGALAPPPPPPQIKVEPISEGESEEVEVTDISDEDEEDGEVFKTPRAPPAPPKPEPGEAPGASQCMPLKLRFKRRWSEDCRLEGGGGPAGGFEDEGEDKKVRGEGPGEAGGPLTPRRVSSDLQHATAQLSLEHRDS
Outline: as §1

ETV3L = target: T2, ETV3L (Homo sapiens, UniProt Q6ZN32 1-361)
T2 sequence: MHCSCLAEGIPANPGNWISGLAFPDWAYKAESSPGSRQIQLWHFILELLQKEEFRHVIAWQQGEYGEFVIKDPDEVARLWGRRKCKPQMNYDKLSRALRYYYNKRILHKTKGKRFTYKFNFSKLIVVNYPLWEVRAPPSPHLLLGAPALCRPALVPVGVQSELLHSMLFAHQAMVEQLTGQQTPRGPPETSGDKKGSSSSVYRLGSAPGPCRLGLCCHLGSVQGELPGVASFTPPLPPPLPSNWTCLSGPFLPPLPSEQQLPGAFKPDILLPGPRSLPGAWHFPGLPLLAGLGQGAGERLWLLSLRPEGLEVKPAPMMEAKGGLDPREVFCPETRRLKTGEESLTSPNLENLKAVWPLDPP
Outline: as §1

ETS2 = target: T3, ETS2 (Homo sapiens, UniProt P15036 1-469)
T3 sequence: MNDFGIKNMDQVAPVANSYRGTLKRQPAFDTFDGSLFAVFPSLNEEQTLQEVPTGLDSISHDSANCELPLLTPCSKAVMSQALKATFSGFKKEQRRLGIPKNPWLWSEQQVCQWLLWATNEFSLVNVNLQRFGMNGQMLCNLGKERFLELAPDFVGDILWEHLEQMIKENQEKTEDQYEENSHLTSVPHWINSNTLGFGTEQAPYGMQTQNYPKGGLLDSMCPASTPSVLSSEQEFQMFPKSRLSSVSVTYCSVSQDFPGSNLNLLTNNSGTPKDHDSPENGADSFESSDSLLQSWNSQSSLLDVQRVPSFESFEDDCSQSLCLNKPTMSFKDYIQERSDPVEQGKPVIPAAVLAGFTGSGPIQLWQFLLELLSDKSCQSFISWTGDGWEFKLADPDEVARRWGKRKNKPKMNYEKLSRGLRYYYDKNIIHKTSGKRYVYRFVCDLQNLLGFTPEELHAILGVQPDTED
Outline: as §1

SPDEF = target: T4, SPDEF (Homo sapiens, UniProt O95238 1-335)
T4 sequence: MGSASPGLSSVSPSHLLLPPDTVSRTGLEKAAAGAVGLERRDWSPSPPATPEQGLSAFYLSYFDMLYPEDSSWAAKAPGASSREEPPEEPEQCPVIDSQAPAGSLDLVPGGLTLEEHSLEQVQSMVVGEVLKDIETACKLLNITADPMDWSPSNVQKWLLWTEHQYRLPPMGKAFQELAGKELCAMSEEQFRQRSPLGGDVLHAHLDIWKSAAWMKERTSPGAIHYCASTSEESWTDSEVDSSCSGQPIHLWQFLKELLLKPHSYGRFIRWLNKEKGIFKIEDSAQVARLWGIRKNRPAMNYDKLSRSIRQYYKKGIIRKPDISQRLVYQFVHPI
Outline: as §1

ETV7 = target: T5, ETV7 (Homo sapiens, UniProt Q9Y603 1-341)
T5 sequence: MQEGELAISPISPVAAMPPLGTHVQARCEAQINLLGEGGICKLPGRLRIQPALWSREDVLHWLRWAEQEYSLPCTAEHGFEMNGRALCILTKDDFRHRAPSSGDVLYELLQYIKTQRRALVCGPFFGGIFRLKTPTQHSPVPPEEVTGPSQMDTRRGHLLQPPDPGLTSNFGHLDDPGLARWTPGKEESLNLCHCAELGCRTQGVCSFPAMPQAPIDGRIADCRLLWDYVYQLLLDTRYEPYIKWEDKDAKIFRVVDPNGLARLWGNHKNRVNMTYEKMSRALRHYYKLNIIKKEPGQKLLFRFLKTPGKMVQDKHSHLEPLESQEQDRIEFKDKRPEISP
Outline: as §1

ELF5 = target: T6, ELF5 (Homo sapiens, UniProt Q9UKW6-2 1-255)
T6 sequence: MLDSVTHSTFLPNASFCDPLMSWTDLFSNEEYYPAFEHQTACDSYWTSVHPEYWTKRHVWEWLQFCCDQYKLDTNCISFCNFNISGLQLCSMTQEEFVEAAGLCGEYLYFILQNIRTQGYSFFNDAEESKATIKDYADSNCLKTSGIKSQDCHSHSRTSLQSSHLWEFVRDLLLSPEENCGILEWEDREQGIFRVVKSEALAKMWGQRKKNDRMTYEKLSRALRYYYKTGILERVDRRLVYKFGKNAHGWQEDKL
Outline: as §1

ETV3 = target: T7, ETV3 (Homo sapiens, UniProt P41162-2 1-143)
T7 sequence: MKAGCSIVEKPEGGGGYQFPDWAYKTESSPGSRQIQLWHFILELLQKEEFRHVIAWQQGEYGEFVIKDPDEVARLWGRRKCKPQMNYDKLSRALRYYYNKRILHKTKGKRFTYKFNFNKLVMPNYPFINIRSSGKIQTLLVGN
Outline: as §1

ETV6 = ETV6 (Homo sapiens, UniProt P41212 1-452)
Sequence of ETV6 (P41212 whole entry): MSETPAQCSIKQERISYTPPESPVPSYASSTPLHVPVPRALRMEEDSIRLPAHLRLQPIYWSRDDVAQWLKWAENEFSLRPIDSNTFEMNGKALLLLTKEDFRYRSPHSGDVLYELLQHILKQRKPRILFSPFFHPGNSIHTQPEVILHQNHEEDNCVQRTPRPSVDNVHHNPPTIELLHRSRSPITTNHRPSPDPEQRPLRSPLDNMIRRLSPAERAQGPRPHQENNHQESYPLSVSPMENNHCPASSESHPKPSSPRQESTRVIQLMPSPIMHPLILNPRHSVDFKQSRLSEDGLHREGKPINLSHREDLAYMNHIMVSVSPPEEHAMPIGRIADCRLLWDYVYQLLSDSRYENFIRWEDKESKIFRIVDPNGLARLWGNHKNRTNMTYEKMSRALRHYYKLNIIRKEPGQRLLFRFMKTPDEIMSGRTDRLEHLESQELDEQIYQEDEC
Outline: as §1

TTCGCC
binding signal (ETV1): 1.13 fold enrichment (6-mer frequency, TF over GST control) | binding signal (ERF): 1.14 fold enrichment (6-mer frequency, TF over GST control) | binding signal (ETV3L): 1.27 fold enrichment (6-mer frequency, TF over GST control) | binding signal (ETS2): 1.12 fold enrichment (6-mer frequency, TF over GST control) | binding signal (SPDEF): 1.1 fold enrichment (6-mer frequency, TF over GST control) | binding signal (ETV7): 1.18 fold enrichment (6-mer frequency, TF over GST control) | binding signal (ELF5): 1.04 fold enrichment (6-mer frequency, TF over GST control) | binding signal (ETV3): 1.08 fold enrichment (6-mer frequency, TF over GST control) | binding signal (ETV6): 1.16 fold enrichment (6-mer frequency, TF over GST control)
